According to ChEMBL document CHEMBL1961873, “Compounds: GSK PKIS; Assays: Nanosyn kinase panel” (2012):

Experiments:
[1] = biological target: 5'-AMP-activated protein kinase catalytic subunit alpha-2 (Homo sapiens) (UniProt P54646); details: at 1 µM
[2] = biological target: T1, NUAK family SNF1-like kinase 1 (Homo sapiens) (UniProt O60285); details: at 0.1 µM
T1 sequence (whole entry): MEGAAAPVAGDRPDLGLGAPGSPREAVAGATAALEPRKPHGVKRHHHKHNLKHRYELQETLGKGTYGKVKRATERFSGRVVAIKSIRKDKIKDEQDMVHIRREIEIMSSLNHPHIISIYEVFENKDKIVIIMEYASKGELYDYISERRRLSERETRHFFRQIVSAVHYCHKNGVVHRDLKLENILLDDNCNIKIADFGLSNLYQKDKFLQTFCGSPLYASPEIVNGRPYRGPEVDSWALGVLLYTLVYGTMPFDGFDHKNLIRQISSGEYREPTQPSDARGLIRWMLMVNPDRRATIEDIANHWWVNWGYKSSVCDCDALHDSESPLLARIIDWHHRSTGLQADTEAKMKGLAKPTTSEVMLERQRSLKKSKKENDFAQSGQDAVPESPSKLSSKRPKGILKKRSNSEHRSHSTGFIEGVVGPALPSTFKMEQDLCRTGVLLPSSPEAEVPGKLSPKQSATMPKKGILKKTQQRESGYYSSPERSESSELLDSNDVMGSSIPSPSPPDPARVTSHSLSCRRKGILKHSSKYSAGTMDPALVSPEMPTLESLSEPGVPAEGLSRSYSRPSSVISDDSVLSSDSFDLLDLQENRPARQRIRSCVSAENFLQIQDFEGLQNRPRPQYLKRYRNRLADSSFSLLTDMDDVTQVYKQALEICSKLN

[3] = biological target: T1, NUAK family SNF1-like kinase 1 (Homo sapiens); details: at 1 µM
[4] = biological target: T2, Serine/threonine-protein kinase BRSK1 (Homo sapiens) (UniProt Q8TDC3); details: at 0.1 µM
T2 sequence (whole entry): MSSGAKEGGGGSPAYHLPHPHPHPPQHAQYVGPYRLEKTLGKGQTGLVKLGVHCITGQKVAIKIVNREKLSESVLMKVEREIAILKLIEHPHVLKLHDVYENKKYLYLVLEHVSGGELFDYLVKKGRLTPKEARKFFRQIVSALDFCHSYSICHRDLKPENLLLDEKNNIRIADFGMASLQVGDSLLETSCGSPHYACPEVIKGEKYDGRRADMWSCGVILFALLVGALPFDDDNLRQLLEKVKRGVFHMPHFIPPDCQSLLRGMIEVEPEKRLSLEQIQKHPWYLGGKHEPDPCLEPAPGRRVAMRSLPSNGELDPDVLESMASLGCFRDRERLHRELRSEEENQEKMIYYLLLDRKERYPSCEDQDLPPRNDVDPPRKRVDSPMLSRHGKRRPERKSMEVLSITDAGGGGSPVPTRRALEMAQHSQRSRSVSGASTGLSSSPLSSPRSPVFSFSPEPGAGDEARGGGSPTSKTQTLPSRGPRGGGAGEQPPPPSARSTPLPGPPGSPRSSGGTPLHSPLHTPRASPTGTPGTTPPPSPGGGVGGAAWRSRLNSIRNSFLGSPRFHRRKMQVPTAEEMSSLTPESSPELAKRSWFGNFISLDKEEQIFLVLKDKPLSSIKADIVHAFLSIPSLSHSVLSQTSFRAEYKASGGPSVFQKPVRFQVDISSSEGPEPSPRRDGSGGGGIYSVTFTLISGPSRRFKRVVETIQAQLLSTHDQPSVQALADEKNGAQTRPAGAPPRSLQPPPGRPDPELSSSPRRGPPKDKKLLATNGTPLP

[5] = biological target: T2, Serine/threonine-protein kinase BRSK1 (Homo sapiens); details: at 1 µM
[6] = biological target: T3, Serine/threonine-protein kinase BRSK2 (Homo sapiens) (UniProt Q8IWQ3); details: at 0.1 µM
T3 sequence (whole entry): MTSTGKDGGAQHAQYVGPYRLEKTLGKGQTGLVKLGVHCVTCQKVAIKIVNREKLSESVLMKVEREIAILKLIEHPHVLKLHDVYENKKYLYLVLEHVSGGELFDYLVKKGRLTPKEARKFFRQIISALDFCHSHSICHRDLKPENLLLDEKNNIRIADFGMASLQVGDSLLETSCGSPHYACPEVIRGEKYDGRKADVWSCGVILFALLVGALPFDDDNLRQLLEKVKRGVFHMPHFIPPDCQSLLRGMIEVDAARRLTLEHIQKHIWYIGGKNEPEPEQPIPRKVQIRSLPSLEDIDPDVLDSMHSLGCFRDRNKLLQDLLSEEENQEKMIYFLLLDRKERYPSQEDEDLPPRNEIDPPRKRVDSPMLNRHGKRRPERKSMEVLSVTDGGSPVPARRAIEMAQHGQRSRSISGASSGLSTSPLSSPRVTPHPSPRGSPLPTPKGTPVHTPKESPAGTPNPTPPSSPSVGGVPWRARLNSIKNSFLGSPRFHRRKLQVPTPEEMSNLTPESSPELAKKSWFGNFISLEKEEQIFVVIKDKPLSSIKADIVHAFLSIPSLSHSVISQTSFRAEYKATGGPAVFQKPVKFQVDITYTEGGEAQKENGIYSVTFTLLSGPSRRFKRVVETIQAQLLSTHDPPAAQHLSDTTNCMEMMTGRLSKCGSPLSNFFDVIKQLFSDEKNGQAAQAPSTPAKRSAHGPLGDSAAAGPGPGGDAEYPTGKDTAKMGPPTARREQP

[7] = biological target: T3, Serine/threonine-protein kinase BRSK2 (Homo sapiens); details: at 1 µM
[8] = biological target: Calcium/calmodulin-dependent protein kinase type 1D (Homo sapiens) (UniProt Q8IU85); details: at 0.1 µM
[9] = biological target: Calcium/calmodulin-dependent protein kinase type 1D (Homo sapiens) (UniProt Q8IU85); details: at 1 µM
[10] = biological target: Calcium/calmodulin-dependent protein kinase type II subunit alpha (Homo sapiens) (UniProt Q9UQM7); details: at 0.1 µM
[11] = biological target: Calcium/calmodulin-dependent protein kinase type II subunit alpha (Homo sapiens) (UniProt Q9UQM7); details: at 1 µM
[12] = biological target: Calcium/calmodulin-dependent protein kinase type II subunit delta (Homo sapiens) (UniProt Q13557); details: at 0.1 µM
[13] = biological target: Calcium/calmodulin-dependent protein kinase type II subunit delta (Homo sapiens) (UniProt Q13557); details: at 1 µM
[14] = biological target: T4, Calcium/calmodulin-dependent protein kinase type IV (Homo sapiens) (UniProt Q16566); details: at 0.1 µM
T4 sequence (whole entry): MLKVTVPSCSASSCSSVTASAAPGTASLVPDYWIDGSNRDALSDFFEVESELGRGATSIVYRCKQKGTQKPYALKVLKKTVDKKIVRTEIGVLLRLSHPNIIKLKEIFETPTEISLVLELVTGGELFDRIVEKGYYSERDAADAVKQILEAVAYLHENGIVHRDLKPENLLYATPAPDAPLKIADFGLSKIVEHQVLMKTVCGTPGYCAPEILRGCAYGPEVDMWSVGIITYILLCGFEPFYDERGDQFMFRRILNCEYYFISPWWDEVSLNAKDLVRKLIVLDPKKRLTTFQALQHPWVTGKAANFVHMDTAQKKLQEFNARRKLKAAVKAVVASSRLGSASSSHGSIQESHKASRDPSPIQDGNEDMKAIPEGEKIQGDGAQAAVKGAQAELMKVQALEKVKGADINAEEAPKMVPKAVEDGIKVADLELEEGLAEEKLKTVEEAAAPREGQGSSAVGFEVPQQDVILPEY

[15] = biological target: T4, Calcium/calmodulin-dependent protein kinase type IV (Homo sapiens); details: at 1 µM
[16] = biological target: T5, Serine/threonine-protein kinase Chk1 (Homo sapiens) (UniProt O14757); details: at 0.1 µM
T5 sequence (whole entry): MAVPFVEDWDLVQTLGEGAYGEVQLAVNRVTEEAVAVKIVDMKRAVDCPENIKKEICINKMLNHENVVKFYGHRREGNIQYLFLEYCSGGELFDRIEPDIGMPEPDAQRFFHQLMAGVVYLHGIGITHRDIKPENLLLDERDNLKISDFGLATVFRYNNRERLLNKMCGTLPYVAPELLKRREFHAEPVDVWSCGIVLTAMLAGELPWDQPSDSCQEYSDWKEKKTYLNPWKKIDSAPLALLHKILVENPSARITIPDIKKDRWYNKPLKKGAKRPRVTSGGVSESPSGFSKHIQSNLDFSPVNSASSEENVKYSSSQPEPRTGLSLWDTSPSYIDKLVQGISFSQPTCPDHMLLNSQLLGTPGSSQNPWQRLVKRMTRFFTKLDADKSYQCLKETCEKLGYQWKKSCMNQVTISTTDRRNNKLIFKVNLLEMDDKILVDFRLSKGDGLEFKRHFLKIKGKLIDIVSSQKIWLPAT

[17] = biological target: T5, Serine/threonine-protein kinase Chk1 (Homo sapiens); details: at 1 µM
[18] = biological target: Serine/threonine-protein kinase Chk2 (Homo sapiens) (UniProt O96017); details: at 0.1 µM
[19] = biological target: Serine/threonine-protein kinase Chk2 (Homo sapiens) (UniProt O96017); details: at 1 µM
[20] = biological target: Death-associated protein kinase 1 (Homo sapiens) (UniProt P53355); details: at 0.1 µM;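 note: reported figure is the mean inhibition of DAPK1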
Sequence of Death-associated protein kinase 1 (Homo sapiens) (P53355 whole entry, looked up): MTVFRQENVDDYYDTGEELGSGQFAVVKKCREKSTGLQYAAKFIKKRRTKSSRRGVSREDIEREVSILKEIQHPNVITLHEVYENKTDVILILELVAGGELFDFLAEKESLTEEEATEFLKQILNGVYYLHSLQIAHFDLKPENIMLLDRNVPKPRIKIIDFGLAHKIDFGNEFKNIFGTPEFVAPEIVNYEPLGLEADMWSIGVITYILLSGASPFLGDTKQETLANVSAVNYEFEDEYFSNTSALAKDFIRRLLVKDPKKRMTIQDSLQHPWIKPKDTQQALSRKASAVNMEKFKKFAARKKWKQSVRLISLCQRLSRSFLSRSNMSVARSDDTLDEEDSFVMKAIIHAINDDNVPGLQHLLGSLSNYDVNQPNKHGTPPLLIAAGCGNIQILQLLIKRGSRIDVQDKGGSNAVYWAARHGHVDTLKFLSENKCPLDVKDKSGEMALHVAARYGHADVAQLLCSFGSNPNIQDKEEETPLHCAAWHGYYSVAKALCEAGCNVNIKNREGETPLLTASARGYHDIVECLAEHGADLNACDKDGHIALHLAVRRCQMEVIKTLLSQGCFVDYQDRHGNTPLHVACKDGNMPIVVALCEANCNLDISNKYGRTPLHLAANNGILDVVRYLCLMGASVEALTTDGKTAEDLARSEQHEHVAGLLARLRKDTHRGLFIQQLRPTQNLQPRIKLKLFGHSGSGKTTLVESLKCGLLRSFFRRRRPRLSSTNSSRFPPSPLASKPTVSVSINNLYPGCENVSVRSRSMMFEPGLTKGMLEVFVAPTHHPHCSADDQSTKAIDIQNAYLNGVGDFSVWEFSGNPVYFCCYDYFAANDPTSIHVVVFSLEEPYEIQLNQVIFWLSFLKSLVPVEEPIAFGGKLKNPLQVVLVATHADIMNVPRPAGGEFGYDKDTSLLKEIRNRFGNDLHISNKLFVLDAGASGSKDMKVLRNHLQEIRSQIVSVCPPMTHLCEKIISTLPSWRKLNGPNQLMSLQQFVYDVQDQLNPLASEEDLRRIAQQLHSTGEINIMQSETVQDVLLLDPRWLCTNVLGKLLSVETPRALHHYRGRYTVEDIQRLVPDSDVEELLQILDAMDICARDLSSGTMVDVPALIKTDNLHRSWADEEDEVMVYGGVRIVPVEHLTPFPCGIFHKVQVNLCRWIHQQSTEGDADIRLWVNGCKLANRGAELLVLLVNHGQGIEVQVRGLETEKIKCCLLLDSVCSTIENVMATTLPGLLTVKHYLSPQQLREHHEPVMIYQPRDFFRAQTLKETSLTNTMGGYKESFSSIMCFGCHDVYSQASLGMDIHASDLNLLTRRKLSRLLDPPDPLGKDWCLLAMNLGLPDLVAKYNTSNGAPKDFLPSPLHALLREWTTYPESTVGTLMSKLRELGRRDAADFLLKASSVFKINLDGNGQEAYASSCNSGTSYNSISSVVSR

Sequence of Calcium/calmodulin-dependent protein kinase type 1D (Homo sapiens) (Q8IU85 whole entry, looked up): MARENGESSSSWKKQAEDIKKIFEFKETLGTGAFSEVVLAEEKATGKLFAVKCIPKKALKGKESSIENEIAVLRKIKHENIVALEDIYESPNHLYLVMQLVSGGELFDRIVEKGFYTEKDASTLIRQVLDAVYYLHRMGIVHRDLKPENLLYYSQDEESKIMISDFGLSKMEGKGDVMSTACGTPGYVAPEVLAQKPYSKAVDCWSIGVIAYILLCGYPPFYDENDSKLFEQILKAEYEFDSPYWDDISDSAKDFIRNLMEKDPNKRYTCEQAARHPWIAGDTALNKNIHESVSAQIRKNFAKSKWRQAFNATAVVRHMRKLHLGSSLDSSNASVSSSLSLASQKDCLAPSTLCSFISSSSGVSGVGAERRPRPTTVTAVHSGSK
Sequence of Calcium/calmodulin-dependent protein kinase type II subunit alpha (Homo sapiens) (Q9UQM7 whole entry): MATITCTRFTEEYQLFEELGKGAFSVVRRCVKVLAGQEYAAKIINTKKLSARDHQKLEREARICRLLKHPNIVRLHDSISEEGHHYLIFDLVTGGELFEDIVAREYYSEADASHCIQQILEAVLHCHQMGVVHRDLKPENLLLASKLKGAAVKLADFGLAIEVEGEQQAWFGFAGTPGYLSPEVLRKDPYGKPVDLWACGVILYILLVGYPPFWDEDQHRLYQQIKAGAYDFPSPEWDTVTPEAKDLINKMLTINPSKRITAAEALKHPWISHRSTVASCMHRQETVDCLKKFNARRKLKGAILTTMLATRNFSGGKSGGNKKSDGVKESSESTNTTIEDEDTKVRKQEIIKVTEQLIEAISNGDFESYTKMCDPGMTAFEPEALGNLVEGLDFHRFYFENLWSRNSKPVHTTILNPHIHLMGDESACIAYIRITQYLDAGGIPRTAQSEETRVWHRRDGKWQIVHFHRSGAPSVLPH
Sequence of 5'-AMP-activated protein kinase catalytic subunit alpha-2 (Homo sapiens) (P54646 whole entry, looked up): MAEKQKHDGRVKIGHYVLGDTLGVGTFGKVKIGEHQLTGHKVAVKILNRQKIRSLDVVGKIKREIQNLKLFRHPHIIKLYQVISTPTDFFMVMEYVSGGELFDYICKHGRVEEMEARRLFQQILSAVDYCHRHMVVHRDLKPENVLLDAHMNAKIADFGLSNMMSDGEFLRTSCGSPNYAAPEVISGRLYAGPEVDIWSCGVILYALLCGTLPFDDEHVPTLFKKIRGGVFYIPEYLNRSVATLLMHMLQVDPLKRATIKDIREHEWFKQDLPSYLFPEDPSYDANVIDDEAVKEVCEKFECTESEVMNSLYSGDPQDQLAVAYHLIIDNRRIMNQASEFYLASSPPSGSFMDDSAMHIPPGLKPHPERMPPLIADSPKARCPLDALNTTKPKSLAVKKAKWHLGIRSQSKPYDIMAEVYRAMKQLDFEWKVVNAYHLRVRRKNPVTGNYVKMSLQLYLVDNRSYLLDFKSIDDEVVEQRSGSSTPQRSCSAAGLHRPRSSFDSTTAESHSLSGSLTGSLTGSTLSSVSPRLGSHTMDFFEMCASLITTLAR
Sequence of Calcium/calmodulin-dependent protein kinase type II subunit delta (Homo sapiens) (Q13557 whole entry): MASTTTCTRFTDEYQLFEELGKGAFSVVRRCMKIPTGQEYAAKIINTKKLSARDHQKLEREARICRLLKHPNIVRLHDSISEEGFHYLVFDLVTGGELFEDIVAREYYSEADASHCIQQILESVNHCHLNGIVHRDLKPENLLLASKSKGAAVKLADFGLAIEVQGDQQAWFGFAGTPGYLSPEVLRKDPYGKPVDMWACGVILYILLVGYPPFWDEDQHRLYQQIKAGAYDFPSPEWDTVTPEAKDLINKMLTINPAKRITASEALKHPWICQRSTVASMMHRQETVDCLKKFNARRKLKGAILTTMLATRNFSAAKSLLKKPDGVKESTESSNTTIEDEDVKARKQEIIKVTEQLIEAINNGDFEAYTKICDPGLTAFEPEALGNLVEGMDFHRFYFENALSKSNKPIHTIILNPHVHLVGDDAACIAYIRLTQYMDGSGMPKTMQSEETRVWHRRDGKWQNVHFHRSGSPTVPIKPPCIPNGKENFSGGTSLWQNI
Sequence of Serine/threonine-protein kinase Chk2 (Homo sapiens) (O96017 whole entry): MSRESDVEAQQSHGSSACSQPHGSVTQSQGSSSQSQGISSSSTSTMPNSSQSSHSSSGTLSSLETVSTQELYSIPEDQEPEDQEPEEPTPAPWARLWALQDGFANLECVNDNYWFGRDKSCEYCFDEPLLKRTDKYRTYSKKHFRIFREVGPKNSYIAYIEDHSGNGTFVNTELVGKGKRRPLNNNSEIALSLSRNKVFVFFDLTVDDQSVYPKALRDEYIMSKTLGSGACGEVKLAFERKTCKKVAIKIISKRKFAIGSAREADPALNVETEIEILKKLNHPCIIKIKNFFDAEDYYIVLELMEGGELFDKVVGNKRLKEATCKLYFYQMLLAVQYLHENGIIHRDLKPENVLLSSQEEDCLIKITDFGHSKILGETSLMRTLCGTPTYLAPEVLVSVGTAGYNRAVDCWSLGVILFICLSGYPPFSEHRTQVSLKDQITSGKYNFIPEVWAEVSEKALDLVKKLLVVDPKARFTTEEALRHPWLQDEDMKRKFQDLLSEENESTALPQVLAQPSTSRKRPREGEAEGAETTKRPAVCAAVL

Compound	inhibition [1] [%]	inhibition [2] [%]	inhibition [3] [%]	inhibition [4] [%]	inhibition [5] [%]	inhibition [6] [%]	inhibition [7] [%]	inhibition [8] [%]	inhibition [9] [%]	inhibition [10] [%]	inhibition [11] [%]	inhibition [12] [%]	inhibition [13] [%]	inhibition [14] [%]	inhibition [15] [%]	inhibition [16] [%]	inhibition [17] [%]	inhibition [18] [%]	inhibition [19] [%]	inhibition [20] [%]
CN1CCC(C(=O)Nc2n[nH]c3nnc(-c4ccccc4)cc23)CC1	5.01	1.18	3.89	1.14	4.22	2.62	6.52	0.42	1.89	3.75	3.81	3.23	3.34	-0.65	-2.3	-2.79	-0.12	-1.11	3.84	-2.19
c1cnn2ncc(-c3ccnc(Nc4ccc5c(c4)OCCO5)n3)c2c1	12.6	52.8	83.2	0.46	6.78	2.51	9.28	1.5	5.85	5.45	15.3	7.61	35.7	0.39	1.89	0.16	6.81	2.96	9.21	3.38
COc1ccc2cc(-c3c(-c4ccncc4)nc(-c4ccc([S+](C)[O-])cc4)n3C)ccc2c1 (stereo not given)	3.34	1.01	2.13	1.67	3.16	1.67	0.66	-0.09	0.68	3.34	3.37	2.81	3.06	0.45	1.25	3.28	4.03	2.27	2.52	3.27
CCn1c(-c2nonc2N)nc2cncc(C(=O)N3CCNCC3)c21	3.25	-0.04	2.51	2.38	-2.27	-0.27	2.15	0.79	2.87	4.62	4.17	4.29	6.57	-0.66	1.55	6.55	13.8	2.96	5.6	8.7
NCc1ccc(-c2nc(-c3ccc(Cl)c(O)c3)c(-c3ccncc3)[nH]2)cc1	3.06	1.84	3.79	0.1	0.59	-0.21	1.33	0.15	0.23	0.76	2.11	-0.18	2.12	0.6	0.53	-0.88	2.53	-0.52	0.67	0.81
CC1=C(C(=O)Nc2ccc3[nH]ncc3c2)C(c2ccc(F)cc2)NC(=O)N1 (stereo not given)	5.96	4.1	11.3	1.49	8.31	1.99	15.5	0.49	-0.14	-0.47	0.1	1.48	1.35	0.3	-0.21	0.87	4.3	1.2	2.29	1.6
CC1=C(C(=O)Nc2ccc3[nH]ncc3c2)C(c2ccc(Cl)c(Cl)c2)CC(=O)N1 (stereo not given)	7.05	-0.25	14.9	1.14	10.1	1.61	15.5	-0.31	1.37	1.87	2.88	2.72	3.98	1.22	2.09	-1.3	-0.85	1.4	4.28	-2.03
